# Compound activity deposited in PubChem BioAssay by several laboratories.
# Hits are enriched below; roughly 1.9% of the tested compounds scored in any of these assays.
# SDO1 yeast rescue – growth rescue of sdo1-depleted yeast, primary screen, S. cerevisiae, bone marrow failure model. 140,000 compounds, 0.21% hits. z-score at 10 µM. AID 817, 2007. S. cerevisiae sdo1-depleted JHY4D growth rescue, OD600 30 h; stronger effect = higher value; pdr5 snq2 efflux-pump mutant strain;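 active = z-score above 3 at both the 24 hr and the 30 hr optical density reads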;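 also: z-score against mean and SD of all compound wells on the same plate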
# sEH act – soluble epoxide hydrolase activators, primary screen, biochemical, human sEH; 91,000 compounds, 0.04% hits; activation, % at 2 µM; Bifunctional epoxide hydrolase 2 (Homo sapiens), P34913; purified human sEH enzymatic activity, activator screen; AID 717, 2007; in the data active = activation above about 37%
# Target sequence (P34913 whole entry, looked up): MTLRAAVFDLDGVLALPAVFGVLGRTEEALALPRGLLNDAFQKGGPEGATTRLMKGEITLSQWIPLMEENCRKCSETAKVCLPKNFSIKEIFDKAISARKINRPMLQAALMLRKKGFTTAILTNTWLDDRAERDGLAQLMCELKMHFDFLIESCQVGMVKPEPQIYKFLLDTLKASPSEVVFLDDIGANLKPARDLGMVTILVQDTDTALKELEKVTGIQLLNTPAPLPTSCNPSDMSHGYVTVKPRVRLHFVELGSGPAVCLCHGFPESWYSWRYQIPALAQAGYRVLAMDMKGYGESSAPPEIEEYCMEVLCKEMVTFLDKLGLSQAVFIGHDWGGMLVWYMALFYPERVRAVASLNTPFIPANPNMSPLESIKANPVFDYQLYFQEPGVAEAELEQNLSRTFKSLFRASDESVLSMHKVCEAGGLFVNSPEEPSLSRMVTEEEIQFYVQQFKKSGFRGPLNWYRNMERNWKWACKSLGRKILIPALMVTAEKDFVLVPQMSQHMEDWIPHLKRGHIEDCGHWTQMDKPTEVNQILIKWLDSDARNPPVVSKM
# sEH inhibitor – soluble epoxide hydrolase inhibitors, primary screen, biochemical, human sEH. Bifunctional epoxide hydrolase 2 (Homo sapiens), P34913. recombinant human sEH enzymatic activity assay. inhibition, % at 2 µM. 91,000 compounds, 0.34% hits. AID 707, 2007; in the data active = inhibition above about 80%
# Measles CPE – compounds protecting cells from measles virus cytopathic effect, primary screen, measles RdRp inhibitor project, single point, MLSMR library, absorbance; Measles virus-infected cells, CPE protection; protection (pct of control), % at 4 µM; 140,000 compounds, 1.5% hits; AID 841, 2007; in the data active = protection mostly above about 24%, no sharp cut-off; inactive = mostly below about 26%
# Active calls of the source: *; / = no result given.
SMILES,SDO1 yeast rescue,sEH act,sEH inhibitor,Measles CPE
COc1ccc(NC(=O)C(c2ccc(C)cc2)N(C)C(=O)c2ccc(=O)[nH]c2)cc1 (configuration not stated),-0.08,/,/,12
COc1ccc(NC(=O)N2CCC(c3nc(-c4cccs4)no3)CC2)cc1,-1.3,-90,90*,5
Cc1sc(N/N=C/c2ccco2)nc1-c1ccccc1,-0.2,/,/,18
CCC(=O)N1CCc2cc(S(=O)(=O)CCC(=O)NCCC3=CCCCC3)ccc21,1.1,-87,86*,22
CCOc1cc(C(=O)N(C)Cc2cc3ccccc3[nH]c2=O)cc(OCC)c1OCC,-0.39,3,-5,64*
CC1Cc2cc(-c3csc(NC(=O)Cc4ccccc4)n3)ccc2N1S(C)(=O)=O (configuration not stated),-0.86,12,-12,71*
Cn1c(-[n+]2c(-c3ccccc3)cc(-c3ccccc3)cc2-c2ccccc2)nc2cc([N+](=O)[O-])ccc21,0.1,/,/,4
O=C(CCCSc1nc2ccccc2[nH]1)Nc1nnc(-c2ccccc2)o1,0.18,4,-2,19
CCOC(=O)c1cc(C(=O)Nc2ccc(C)c(F)c2)nn1C,0.15,1,-2,11
O=C(NCc1cccnc1)C1CCCN(S(=O)(=O)c2ccc(Br)cc2)C1 (configuration not stated),0.07,10,-15,26
COC(=O)c1[nH]c2cccc(OC)c2c1NC(=O)CCN1CCN(c2cccc(Cl)c2)CC1,0.21,114*,-113,33
COc1ccc(C(=O)N2CCN(c3ccccn3)CC2)cc1,0.43,1,-3,45*
O=C(/C=C/c1ccccc1Cl)NCCc1ccc(F)cc1,-0.5,/,/,7
O=C(Nc1ccc2c(c1)OCO2)C1CC(c2ccc(Cl)cc2)=NO1 (configuration not stated),-0.88,-11,10,40*
Cc1cc(C)cc(NC(=S)N2CCC(c3nc4ccccc4s3)CC2)c1,-0.69,-5,7,7
Cc1ccc(CNC(=O)C23CN(Cc4ccccc4)CC2C(c2ccc([N+](=O)[O-])cc2)=NO3)cc1 (configuration not stated),-0.26,-6,6,41*
Cc1ccc2c(CNCc3ccco3)cc(=O)oc2c1,-0.15,4,-3,2
COc1ccc(CC(=O)NCCc2ccc(S(N)(=O)=O)cc2)cc1,0.27,6,-7,4
CCCNC(=O)NC(=O)CSc1nc2cc(C(=O)OC)ccc2c(=O)n1-c1ccccc1,0.05,-2,4,26*
CSc1ncccc1C(=O)OCC(=O)N(C)C1CCS(=O)(=O)C1 (configuration not stated),0.71,1,-2,3
CCc1nnc(NC(=O)Nc2ccccc2OC)s1,0.06,4,-2,7
COc1cccc(-c2nc(N3CCCCC3C)c3ccccc3n2)c1O (configuration not stated),-1.6,4,-5,21
COc1nc(NCC(C)C)nc(Oc2ccc(OCc3ccccc3)nn2)n1,-0.11,2,-3,11
COc1ccc(-c2nnn(CC(=O)N(Cc3ccc(F)cc3)C(C(=O)NC3CCCC3)c3ccc(F)cc3)n2)cc1 (configuration not stated),/,2,-3,/
CCc1cc2c(SCC(=O)c3ccc(C)cc3)ncnc2s1,-0.13,1,2,41*
SMILES,SDO1 yeast rescue,sEH act,sEH inhibitor,Measles CPE
CC(C)c1nnc(SCC(=O)N2CCc3ccccc32)n1C,0.62,3,-1,29*
O=C(Oc1ccc2c(c1)O/C(=C\c1ccncc1)C2=O)c1ccccc1,-1,/,/,40*
Cc1nc(NC(N)=S)sc1C(=O)Nc1ccccc1,1.2,2,1,50
CCC(C)[C@H](NC(=O)Nc1ccc(S(N)(=O)=O)cc1)C(=O)O (some centres not stated),-0.83,/,/,8
COc1ccc(NC(=O)c2ccc(-n3nc(C)cc3C)cc2)cc1OC,0.4,6,-8,49*
Cc1ccc2nc(-c3ccccn3)cc(C(=O)NC3CCN(C)CC3)c2c1,1.5,9,-6,67*
O=C(CSc1ncnc2sc3c(c12)CCCC3)c1ccccc1,-1.1,-13,13,7
CCOc1cc(CNc2ccc3c(c2)OCCO3)cc(Br)c1OC,-0.27,10,-8,2
COCCNC(=O)CN1CCC(NC(=O)Nc2ccc(C(F)(F)F)cc2)CC1,0.99,-89,89*,8
Nc1nc(Nc2ccc(Cl)cc2)n[nH]1,0.37,2,0,39*
COCCN(C(=O)CSc1nnc(C)n1-c1ccccc1)c1c(N)n(Cc2ccccc2)c(=O)[nH]c1=O,0.78,/,/,7
CC(C)c1nnc(NC(=O)CCC(=O)NCC2CCCO2)s1 (configuration not stated),0.72,-8,11,9
O=C(CSc1nc(-c2ccco2)cc(C(F)(F)F)n1)N1CCN(Cc2ccccc2)CC1,-1.8,6,-8,18
O=C(N/N=C\C=C\c1ccc2c(c1)OCO2)C1COc2cc3ccccc3cc2O1 (configuration not stated),-1.2,-22,24,37*
O=C(NCCc1cn2ccsc2n1)c1cccs1,0.27,-1,1,2
CNc1nc(-c2ccccc2)nc(-c2ccccc2)c1C#N,-1.4,27,-26,61*
O=C(Nc1ccccc1)Nc1ccc(S(=O)(=O)N2CCCCC2)cc1,-0.77,-92,92*,4
Cc1nn(CC(=O)OCC(=O)Nc2ccccc2[N+](=O)[O-])c(C)c1[N+](=O)[O-],1.7,/,/,6
Cc1ccc(CN2C(=O)C(C)(C)Oc3ccc(C(=O)N4CCCCC4)cc32)cc1,-0.98,18,-19,37
Cc1ccc(NC(=S)N2CCC(c3nc4ccccc4s3)CC2)cc1C,-0.97,13,-10,29*
COC(=O)c1ccccc1NC(=O)/C=N/O,-0.73,0,3,44*
CC(C)NC(=O)C1CCCN(c2nnc(-n3cccc3)s2)C1 (configuration not stated),1.3,-10,9,3
Fc1cccc(Cl)c1CNCc1ccccc1Cl,1.4,9,-6,13
CC(CNC(=O)C(C)C)NC(=O)C(C)C (configuration not stated),-0.83,2,-2,27*
O=C(c1nc2ncccn2n1)N1CCN(c2ccccc2)CC1,0.58,1,-3,43*
SMILES,SDO1 yeast rescue,sEH act,sEH inhibitor,Measles CPE
CCCCCCNCc1c(F)cccc1Cl,0.47,/,/,57*
Cc1nn(CCC#N)c2nc(C(F)(F)F)[nH]c(=O)c12,-0.88,/,/,20
CN(C(=O)c1ccncc1)c1nnc(-c2cnccn2)s1,0.23,4,-3,32*
Cc1ccc(NC(=O)CSc2nc3ccccc3c(=O)n2Cc2cccs2)cc1,-0.6,/,/,14
O=C(O)CSc1c(-c2cccs2)[nH]c2ccccc12,0.86,/,/,40*
O=C(CCSc1ccc(Cl)cc1)N1CCCCCC1,-0.36,2,-1,31*
CC1CCCCN1C(=O)NC12CC3CC(CC(C3)C1)C2 (configuration not stated),0.68,-88,87*,19
O=C(COC(=O)c1ccc(Cl)c(S(=O)(=O)N2CCCC2)c1)NC1CCCC1,1,-14,13,6
CCOc1cc(C2NC(=O)NC(C)=C2C(=O)OCc2ccccc2)ccc1O (configuration not stated),0.32,1,-1,47*
O=C(C1CCCN(S(=O)(=O)Cc2ccccc2)C1)N1CCc2ccccc21 (configuration not stated),-0.19,24,-22,26
CCOC(=O)N1CCN(C(=O)C2CCN(Cc3nc(-c4ccccc4C)oc3C)CC2)CC1,0.57,/,/,53*
CCCOc1ccc(N2C(=O)C3ON(c4ccccc4)C(CCC)C3C2=O)cc1 (configuration not stated),-0.12,-9,10,25*
CCC(=O)c1ccc(N2CCN(C(=O)c3ccc(Br)cc3)CC2)c(F)c1,-2.5,3,-2,17
